Active and inactive are the calls of the source. A call without a number means that no potency is given here. Calls follow the shape of the dose curve; as a rule, active = well fitted curve in the direction sought with a large enough effect in the repeat runs; inconclusive = weak or mixed curves; inactive = flat fitted curve, though single readings scatter.
Experiment: qHTS assay to test for compound auto fluorescence at 460 nm (blue) in HEK293 cells (AID 720678)
Conditions: blue autofluorescence 405/460 nm; series mostly up to 91.3 µM
Text: National Center for Advancing Translational Sciences [NCATS]
NIH Chemical Genomics Center [NCGC]
U.S. Environmental Protection Agency [EPA]
National Institutes of Environmental Health Sciences [NIEHS]
National Toxicology Program [NTP]
U.S. Food and Drug Administration [FDA]
Compound auto fluorescence often interferes with screening of the compound library against various biological targets and signaling pathways. Some of these compounds may have fluorophoric properties. Such properties may interfere with the assay outputs resulting in false positives and/or negatives. To decrease such complications and ensure the compound activities are relevant in terms of biological response, the Tox21 10K compound library was screened for auto fluorescence.
From the fluorophores used as reporter signals in our screening assays, the auto fluorescence equivalencies of compounds against three fluorophores have been evaluated: Triamterene, Fluorescein and Rose Bengal sodium for blue, green and red fluorescence, respectively. The fluorescence intensities were measured using Excitation/Emission wavelengths at 405/460nm, 485/535nm and 540/590nm for blue, green and red labels, respectively. This assay includes the blue fluorescence data.
Tox21 Assay Protocol Summary:
2,000 HEK293 cells in 5 uL of culture medium containing 10% dialyzed FBS per well were dispensed into black wall/clear bottom 1536-well plates using a Multidrop Combi Dispenser (Thermo Scientific). The assay plates were incubated for 4-5 hr at 37C to allow cell attachment to the well bottom, followed by the transfer of 23 nL compound or DMSO vehicle by a pintool work station (Kalypsys, San Diego, CA). After the assay plates were incubated overnight at 37C and 5% CO2, fluorescence intensities in the assay plates were measured by an Envision (PerkinElmer, Shelton, CT) plate reader using three labels for measuring blue, green and red fluorescence at […] 460, 535 and 590nm respectively.

| SMILES | Potency | fluorescence, % of triamterene |
| --- | --- | --- |
| CCCCCCOC(=O)CC(CC(=O)OCCCCCC)(OC(=O)CCC)C(=O)OCCCCCC | inactive | – |
| CN(C)C(=O)C(CCN1CCC(O)(c2ccc(Cl)cc2)CC1)(c1ccccc1)c1ccccc1 | inactive | – |
| NS(=O)(=O)c1cc(C2(O)NC(=O)c3ccccc32)ccc1Cl (stereo not given) | – | -0.0194% [at 18.6 µM] (inactive) |
| NCCN1CCNC1=O | inactive | – |
| CC(=O)CCc1ccc(O)cc1 | inactive | – |
| CCO[Si](C)(OCC)OCC | inactive | – |
| CCCCOCC(C)OCC(C)O (stereo not given) | inactive | – |
| CCCCCCC(=O)OCC | inactive | – |
| CCC(=O)c1cccc(Cl)c1 | inactive | – |
| NC(=O)c1ncn([C@@H]2O[C@H](CO)[C@@H](O)[C@H]2O)c1N | inactive | – |
| CC/C=C\CCCCO | inactive | – |
| O=C(O)c1ccccc1S | inactive | – |
| CC1=CC(=O)CCC1 | inactive | – |
| C=CC(=O)N1CCOCC1 | inactive | – |
| C=CCSCC1Nc2cc(Cl)c(S(N)(=O)=O)cc2S(=O)(=O)N1 (stereo not given) | inactive | – |
| CC1CCN(CCCC(=O)c2ccc(F)cc2)CC1 | inactive | – |
| NC(=O)CCCCC1CCSS1 (stereo not given) | inactive | – |
| CN(C)N=Nc1ccccc1 | inactive | – |
| CCC(C)(C)C1CCC(OC)CC1 (stereo not given) | inactive | – |
| CCCCCCCCCCCl | inactive | – |

| SMILES | Potency | fluorescence, % of triamterene |
| --- | --- | --- |
| NC(=S)Nc1cccc2ccccc12 | – | -0.0445% [at 3.72 µM] (inactive) |
| COC(=O)CCCCCCCCC(=O)OC | inactive | – |
| CC(=O)c1ccc(C)cc1 | inactive | – |
| O=[N+]([O-])c1ccc(Oc2ccc([N+](=O)[O-])cc2)cc1 | inactive | – |
| N#CC1(O)CCCCC1 | inactive | – |
| CCCCC=O | inactive | – |
| COc1cc(C)cc(O)c1 | inactive | – |
| CC(CCO)CCCC(C)(C)O (stereo not given) | inactive | – |
| O=C(O)/C=C/c1ccc(/C=C/C(=O)O)cc1 | inactive | – |
| CCN(CC)C(=O)c1ccc(O)c(OC)c1 | inactive | – |
| Cc1cc(C)c(NC(=O)CN(CC(=O)O)CC(=O)O)c(C)c1Br | inactive | – |
| C/C=C1\C(=O)C[C@H]2[C@@H]3CCC4=CC(=O)CC[C@]4(C)[C@H]3CC[C@]12C | inactive | – |
| COC(C(=O)O)c1ccccc1 (stereo not given) | inactive | – |
| CCCC(C)C(=O)O (stereo not given) | inactive | – |
| O=C1C(CCS(=O)c2ccccc2)C(=O)N(c2ccccc2)N1c1ccccc1 (stereo not given) | – | -0.0077% [at 18.6 µM] (inactive) |
| C1C2OC2C2C1C1CC2C2OC12 (stereo not given) | inactive | – |
| CCCOc1ccccc1-c1nc2n[nH]nc2c(=O)[nH]1 | inactive | – |
| Cc1ccccc1Br | inactive | – |
| Cc1ccc(Nc2ccc(O)c3c2C(=O)c2ccccc2C3=O)cc1 | inactive | – |
| C=CCOCC(O)CS(=O)(=O)O (stereo not given) | inactive | – |
